According to PubChem BioAssay (NCI):
About 83,000 compounds went through this panel and 20% of them were active in at least one assay; those are over-represented in the sample as a whole.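 The test compound was applied at a single concentration to cells in 96-well plates for 48 hours, and percent growth was recorded.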 Calls of active or inactive are those of the source.

Test system: SK-OV-3 ovarian
Assay: NCI-60 one-dose screen, 48 h (100 = growth as untreated, 0 = no growth, -100 = all killed)
Conditions: 10 µM
Method: Growth inhibition of the SK-OV-3 human tumor cell line is measured as a screen for anti-cancer activity. Cells are grown in 96 well plates and exposed to the test compound for 48 hours. Compounds are tested at a single concentration, which is 10^-5 M for most compounds. The reported endpoint is percent growth (GI% or GIPRCNT), where numbers from 0 - 100% represent growth inhibition, and numbers from -100% - 0 represent cell death. For example, a value of 40 represents 60% growth inhibition. A value of 0 means no net growth occurred over the course of the experiment. A value of -40 indicates 40% of cells at the beginning of the experiment died by the end of the experiment. A value of -100 means all cells are dead at the end of the experiment.
NCI-60 Human Tumor Cell Lines Screen was performed using the standard one-dose NCI protocol, which is described in more detail at https://dtp.cancer.gov/discovery_development/nci-60/default.htm.
Compounds with GIPRCNT values below 10 were considered active. Activity score was based on GIPRCNT using the following formula: […]
Score is 0 for GIPRCNT values of 100 or above, 50 for GIPRCNT values of 0, and 100 for GIPRCNT values of -100.

Row | SMILES | growth
1 | Cc1cc(C)nc(NS(=O)(=O)c2ccc(N/C(N)=N/c3nccc(-c4cccs4)n3)cc2)n1 | 84.4% (inactive)
2 | Cc1ccc(C(=O)CSc2nnc(-c3c[nH]c4ccccc34)n2-c2ccccc2)cc1 | 24% (inactive)
3 | C/C(=N\NC(N)=S)c1ccc(Nc2nc(SC(C)C)nc(-c3ccccc3)c2C#N)cc1 | 90% (inactive)
4 | CC(=O)Nc1ccc(-n2cnc3cc(-c4ccc(NS(C)(=O)=O)cc4)ccc32)cc1 | 87.9% (inactive)
5 | CO[C@@H]1CSS[C@H]1Cn1nc(-c2ccc(Oc3ccccc3)cc2)c2c(N)ncnc21 | 30.2% (inactive)
6 | O=C(N/N=C/c1ccc(B(O)O)o1)c1[nH]c2ccc(Br)cc2c1-c1ccccc1 | 25.5% (inactive)
7 | Cc1noc2c(Cc3ccccc3)nn(CC(=O)N/N=C/c3ccc(F)cc3)c(=O)c12 | 28.9% (inactive)
8 | COc1ccc(C(=O)/C=C/c2cc(F)cc(C(F)(F)F)c2)cc1S(N)(=O)=O | 42.1% (inactive)
9 | O=C(CSc1nnc(-c2c[nH]c3ccccc23)n1-c1ccccc1)Nc1ccc(C(=O)/C=C/c2ccc(Cl)cc2)cc1 | 80.7% (inactive)
10 | Cc1nc2c(cnn2-c2ccccc2)c(=O)n1-c1ccc(NC(=O)c2ccc(F)cc2)cc1 | 111% (inactive)
11 | Cc1ccc(F)cc1N/C=c1\s/c(=C(\C#N)C(=O)Nc2ccccc2)n(-c2ccccc2)c1=O | 78.1% (inactive)
12 | Brc1ccc(/C=C/c2n(Cc3ccc4ccccc4c3)c3ccccc3[n+]2Cc2ccc3ccccc3c2)cc1 | -3.34% (active)
13 | CC(=O)Nc1ccc(-c2cn(-c3cccc(C(=O)Nc4cc(C(F)(F)F)cc(C(F)(F)F)c4)c3)nn2)cn1 | -21.1% (active)
14 | Cc1ccc(/C=C/C(=O)c2ccc(NC(=O)CSc3nnc(-c4c[nH]c5ccccc45)n3-c3ccccc3)cc2)cc1 | 106% (inactive)
15 | O=C1Nc2ccc(Cl)cc2/C1=C/c1ccc(OCc2ccccn2)cc1 | 89.2% (inactive)
16 | C=C(c1ccc(OC)c(N)c1)c1cc(C)nc2ccccc12 | 21.7% (inactive)
17 | COc1ccc(OC)c(-c2cc(-c3c[nH]c4ccccc34)nc(N)c2C#N)c1 | 34.3% (inactive)
18 | O=C(Cn1nc(-c2ccccc2)ccc1=O)NNC(=S)NC1CCCCC1 | 112% (inactive)
19 | N#Cc1ccc(-c2nn(-c3ccc(C(=O)O)cc3)cc2CNc2ccc(Cl)cc2)cc1 | 123% (inactive)
20 | Cc1ccc2nc3c(nc2c1)c1cc(I)ccc1n3CCN(C)C | 39% (inactive)

Row | SMILES | growth
21 | CN1CCCN(Cc2ccc(C(=O)Nc3cccc(Nc4ccc5c(O)cccc5n4)c3)cc2C(F)(F)F)CC1 | -58.9% (active)
22 | OCCNc1oc(-c2ccccc2)nc1[P+](c1ccccc1)(c1ccccc1)c1ccccc1 | -3.42% (active)
23 | CN(C)c1cccc2c(S(=O)(=O)Nc3cccc(-c4csc(NC(=O)CCCCCN5CCN(c6cc7c(cc6F)C(=O)N(C6CCC(=O)NC6=O)C7=O)CC5)n4)c3)cccc12 (stereo not given) | 86.9% (inactive)
24 | COc1cc(/C=C/C(=O)c2ccc(NC(=O)CN3C(=O)NC(C)(c4ccccc4)C3=O)cc2)cc(OC)c1OC (stereo not given) | 112% (inactive)
25 | O=C(NO)c1ccc(CN2CCN(c3nc(-c4ccccc4)c4ccccc4n3)CC2)cc1 | -22.2% (active)
26 | Cc1noc2c(Cc3ccccc3)nn(CC(=O)N/N=C/c3ccc(Cl)cc3)c(=O)c12 | 33.9% (inactive)
27 | CN(CCF)c1ccc(/C=C/C(=O)c2ccc(N)cc2O)cc1 | 105% (inactive)
28 | Nc1nc(-c2ccccc2)cs1 | 82.5% (inactive)
29 | CCOc1ccc(/C=N/NC(=O)Cn2nc(Cc3ccccc3)c3onc(C)c3c2=O)cc1 | -5.84% (active)
30 | CCOC(=O)N/C(=C1/OCCN1C)[P+](c1ccccc1)(c1ccccc1)c1ccccc1 | 95.1% (inactive)
31 | O=C(Nc1ccc(I)cc1F)c1cc(-c2ccc(F)cc2F)ccc1O | -10.6% (active)
32 | N#Cc1c(-c2ccc(F)cc2)nc(SCc2ccc([N+](=O)[O-])cc2)nc1N1CCOCC1 | 44.5% (inactive)
33 | O=C(Nc1cccc(C(F)(F)F)c1)c1cncc(C#Cc2cnc3ccc(N4CCOCC4)nn23)c1 | 3.44% (active)
34 | Cc1cc(C)nc(/N=C(\N)Nc2ccc(S(=O)(=O)Nc3nc(C)cc(C)n3)cc2)n1 | 106% (inactive)
35 | COc1nccnc1NS(=O)(=O)c1ccc(NC2=C(Cl)C(=O)c3nc(C)ccc3C2=O)cc1 | 91.4% (inactive)
36 | C/C(=N\N=C\c1ccc(N(C)C)cc1)c1ccc2c(c1)Nc1ccccc1S2 | 87.8% (inactive)
37 | CCOP(=O)(OCC)O[C@H]1CC[C@]2(C)[C@H]3CC[C@@H]4[C@@H]([C@](C)(O)CCC=C(C)C)CC[C@@]4(C)[C@]3(C)CC[C@H]2C1(C)C | 37% (inactive)
38 | CC1(c2ccccc2)NC(=O)N(CC(=O)Nc2ccc(C(=O)/C=C/c3ccccc3)cc2)C1=O (stereo not given) | 121% (inactive)
39 | CCN1CCN(c2ccc(NC(=O)Nc3ccc4c(c3F)CCN4c3ccnc(C(=O)NC)c3)cc2C(F)(F)F)CC1 | 103% (inactive)
40 | CN(C)c1ccc(/C=C/c2nc3ccccc3c(=O)n2CC(=O)Nc2ccccc2)cc1 | 92% (inactive)
